# PubChem BioAssay (Tox21)
# “And” between values parts separate entries of the source, which are not always exact repeats. Equal entries are not always repeated. Results filed as inconclusive are left out. A call without a number means that no potency is given here. Some structures have more than one record in an assay (separate samples or runs), and their calls can disagree. The source made the active and inactive calls. The call rests on the fitted dose curve; in most records, active means well fitted curve in the direction sought with a large enough effect in the repeat runs; inconclusive means weak or mixed curves; inactive means no such curve, though single readings can be large; an effect the other way counts as inactive or inconclusive.
# How the values were obtained:
# [1] = Human pregnane X receptor (PXR) small molecule agonists, qHTS cell viability counter screen (AID 1346977); further: nearly all actives have a fitted effect of over 50% in size; further: potency means the concentration at half of the fitted maximal effect
# In short: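 Cytotoxicity counter screen run in the same wells as the PXR luciferase assay, using PXR-Luc HepG2 cells in charcoal-stripped serum medium. Viability: CellTiter-Fluor fluorescence after 24hr compound treatment.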
# [2] = Caspase-3/7 induction in HepG2 cells by small molecules, qHTS assay (AID 1346978); further: nearly all actives have a fitted effect of over 15% in size; further: potency means the concentration at half of the fitted maximal effect
# In short: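 Wild-type HepG2 cells (2,000/well) were settled 5 h at 37 C, 5% CO2, then exposed to compounds in DMSO for 17 h. Caspase-3/7 activity was read by luminescence 30 min after adding Caspase-Glo 3/7 reagent at room temperature.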
# [3] = Caspase-3/7 induction in CHO-K1 cells by small molecules, qHTS assay (AID 1346980); further: nearly all actives have a fitted effect of over 15% in size
# In short: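 Wild-type cells were seeded at 1,500 per well and settled 5 hr at 37 C, 5% CO2, then exposed to DMSO-dissolved compounds for 17 hr. Caspase-Glo 3/7 reagent was added, and luminescence was read after 30min at room temperature.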
# [4] = Caspase-3/7 induction in HepG2 cells by small molecules, qHTS cell viability counter screen (AID 1346981); further: nearly all actives have a fitted effect of over 30% in size; further: potency means the concentration at half of the fitted maximal effect
# In short: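 In this quantitative HTS counter screen, compounds delivered in DMSO were left on unmodified HepG2 cells for 16 hr at 37 C. Viability was then determined fluorometrically with CellTiter-Fluor, in parallel with caspase-3/7 induction in the same wells.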
# [5] = molecular target: Nuclear receptor subfamily 1 group I member 2 (Homo sapiens) (UniProt O75469); experiment: Human pregnane X receptor (PXR) small molecule agonists, qHTS assay (AID 1346982); further: nearly all actives have a fitted effect of over 35% in size; further: potency means the concentration at half of the fitted maximal effect
# Nuclear receptor subfamily 1 group I member 2 (Homo sapiens), sequence (O75469 whole entry, looked up): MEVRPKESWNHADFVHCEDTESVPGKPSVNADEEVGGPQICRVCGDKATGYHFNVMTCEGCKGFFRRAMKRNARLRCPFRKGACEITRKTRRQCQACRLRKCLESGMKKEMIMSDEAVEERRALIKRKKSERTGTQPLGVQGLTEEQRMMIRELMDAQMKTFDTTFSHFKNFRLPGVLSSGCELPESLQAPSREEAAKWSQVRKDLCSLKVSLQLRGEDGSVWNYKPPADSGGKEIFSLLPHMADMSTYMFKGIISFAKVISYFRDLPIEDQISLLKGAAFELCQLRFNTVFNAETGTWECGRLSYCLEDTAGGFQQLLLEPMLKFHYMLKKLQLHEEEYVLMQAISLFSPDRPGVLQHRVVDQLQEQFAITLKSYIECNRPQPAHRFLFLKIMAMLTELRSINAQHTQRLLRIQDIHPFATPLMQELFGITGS
# In short: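 Reporter HepG2 cells expressing PXR-Luc are cultured in charcoal-stripped FBS (5%), treated with compounds for 24 hr at 37 C, and assayed by ONE-Glo luminescence after 30 min at room temperature.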
# [6] = Caspase-3/7 induction in CHO-K1 cells by small molecules, qHTS cell viability counter screen (AID 1346979); further: nearly all actives have a fitted effect of over 35% in size; further: potency means the concentration at half of the fitted maximal effect
# In short: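 Cytotoxicity counter screen run in parallel with the caspase-3/7 assay: CHO-K1 cells, 16hr compound treatment at 37C, then CellTiter-Fluor for 1hr before fluorescence reading.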
# [7] = molecular target: Nuclear receptor subfamily 1 group I member 2 (Rattus norvegicus) (UniProt Q9R1A7); experiment: Rat pregnane X receptor (rPXR) activation by small molecules, qHTS assay (AID 1346983); conditions: rPXR luciferase reporter cells, One-Glo luminescence, 24 h; max activation: stronger effect = higher value; further: nearly all actives have a fitted effect of over 20% in size
# Nuclear receptor subfamily 1 group I member 2 (Rattus norvegicus), sequence (Q9R1A7 whole entry, looked up): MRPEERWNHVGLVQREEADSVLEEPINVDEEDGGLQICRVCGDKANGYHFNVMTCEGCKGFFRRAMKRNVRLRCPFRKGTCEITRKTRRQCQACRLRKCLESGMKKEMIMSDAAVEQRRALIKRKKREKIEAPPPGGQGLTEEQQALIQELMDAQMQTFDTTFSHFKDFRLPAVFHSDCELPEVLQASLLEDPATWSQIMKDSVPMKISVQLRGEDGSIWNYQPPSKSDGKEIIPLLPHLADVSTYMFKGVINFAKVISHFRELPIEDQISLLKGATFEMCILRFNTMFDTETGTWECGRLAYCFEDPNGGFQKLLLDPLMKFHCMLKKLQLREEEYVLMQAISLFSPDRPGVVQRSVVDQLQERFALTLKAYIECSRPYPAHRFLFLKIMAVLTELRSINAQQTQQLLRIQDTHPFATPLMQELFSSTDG
# In short: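 Cell-based rPXR luciferase reporter assay, 2,000 cells per well, rested 5hr at 37 C before compound addition in DMSO, then 24 hr at 37 C. One-Glo reagent was added and luminescence read after 30 min at room temperature.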
# [8] = molecular target: Nuclear receptor subfamily 1 group I member 2 (Homo sapiens) (UniProt O75469); experiment: CYP3A4 induction through human pregnane X receptor (PXR) by small molecules, qHTS assay (AID 1346984); further: nearly all actives have a fitted effect of over 40% in size
# In short: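 Induction measured in HepG2-based DPX-2 cells co-expressing human PXR and a CYP3A4 promoter-driven luciferase. After a 24-hour compound exposure, cells received CYP3A4 luciferin substrate at 3uM final for 3 hours, and light output was then recorded.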
# [9] = molecular target: Nuclear receptor subfamily 1 group I member 2 (Homo sapiens) (UniProt O75469); experiment: Human pregnane X receptor (PXR) activation by small molecules, qHTS assay (AID 1346985); further: nearly all actives have a fitted effect of over 40% in size
# In short: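 DPX-2 cells (HepG2 co-transfected with a PXR response element and a CYP3A4-promoter luciferase construct) were seeded at 2,000 per well, rested 5 hr at 37C, then exposed to DMSO-dissolved compounds for 24 hr. Activation was read as luciferase luminescence.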
Structure (SMILES),Potency [1],Potency [2],Potency [3],Potency [4],Potency [5],Potency [6],max activation [7],outcome [8],outcome [9]
OCC#CCO,inactive,inactive,inactive,inactive,55.3 µM (active) and inactive,,,,
C=C(C#N)C(=O)OCC,inactive,inactive,inactive,inactive,inactive,inactive and 61.1 µM (active),,,
O=c1c(-c2ccc(O)cc2)coc2cc(O)ccc12,inactive,inactive,inactive,inactive,30.3 µM (active) and 13.7 µM (active),inactive,,,
CNC[C@H](O)[C@@H](O)[C@H](O)[C@H](O)CO,inactive,inactive,inactive,inactive,inactive,inactive,-2.23% (inactive),inactive,inactive
CCCCC(CC)C(=O)OCCOCCOCCOC(=O)C(CC)CCCC (centres undefined),inactive,inactive,inactive,inactive,inactive,inactive,,,
Oc1ccc(OCc2ccccc2)cc1,inactive,inactive,inactive,inactive,30 µM (active),inactive,-0.536% (inactive),inactive,
C/C=C(C)/C=C/C=C(C)C,inactive,inactive,inactive,inactive,60.4 µM (active) and 27.3 µM (active),,,,
CC1(C)CC(N=C=O)CC(C)(CN=C=O)C1 (centres undefined),inactive,inactive,inactive,inactive,inactive,inactive,,,
CS(=O)(=O)Nc1ccc([N+](=O)[O-])cc1Oc1ccccc1,,inactive,inactive,54.5 µM (active) and 29.8 µM (active),,54.5 µM (active),-5.28% (inactive),,
O=S(=O)(O)CCS,inactive,inactive,inactive,inactive,inactive,inactive,-3.83% (inactive),inactive,inactive
O=C1N=C(O)CN1/N=C/c1ccc(-c2ccc([N+](=O)[O-])cc2)o1,27.3 µM (active) and 23.7 µM (active),inactive,inactive,48.6 µM (active),,54.5 µM (active) and 26.6 µM (active),-4.97% (inactive),,
C=CC(=O)OCCCCCCCC(C)C,inactive,inactive,inactive,inactive,inactive,inactive,,,
OC[C@@H](O)[C@@H](O)[C@H](O)[C@@H](O)CO,inactive,inactive,inactive,inactive,inactive,inactive,,,
CN(CCOc1ccc(CC2SC(=O)NC2=O)cc1)c1ccccn1 (centres undefined),inactive,inactive,inactive,inactive,54.2 µM (active) and inactive,inactive,-1.4% (inactive),,inactive
NCCc1ccc(O)c(O)c1,30.7 µM (active),inactive,inactive,68.8 µM (active) and inactive,inactive,61.3 µM (active) and inactive,,,
CCCCCC/C=C/CCCCCCCC(=O)O,inactive,inactive,inactive,inactive,inactive,inactive,,,
OC[C@@H](O)[C@H](O)[C@H](O)[C@@H](O)CO,inactive,inactive,inactive,inactive,inactive,inactive,-0.0445% (inactive) and -4.34% (inactive),inactive,inactive
CCC(=O)O,inactive,inactive,inactive,inactive,inactive,inactive,,,
CS(=O)(=O)c1ccc([C@@H](O)[C@@H](CO)NC(=O)C(Cl)Cl)cc1,inactive,inactive,inactive,inactive,inactive,inactive,-0.108% (inactive),inactive,inactive
Cc1cc(O)cc(C)c1Cl,inactive,inactive,inactive,inactive,,inactive,-1.35% (inactive),inactive,inactive
CN(C)c1ccc(C(=N)c2ccc(N(C)C)cc2)cc1,17.8 µM (active) and 23.4 µM (active),2.4 µM (active) and inactive,inactive,42.7 µM (active) and 46.7 µM (active),2.14 µM (active) and 14.8 µM (active),30.3 µM (active) and 18.6 µM (active),,,
CC1=C(CC(=O)O)c2cc(F)ccc2/C1=C\c1ccc(S(C)=O)cc1 (centres undefined),inactive,inactive,inactive,inactive,,inactive,-1.51% (inactive),inactive,inactive
CC1=C(/C=C/C(C)=C/C=C/C(C)=C/CO)C(C)(C)CCC1,inactive,inactive,inactive,inactive,55.1 µM (active) and 32.3 µM (active),69.4 µM (active),,,
Nc1nc2ncc(CNc3ccc(C(=O)N[C@@H](CCC(=O)O)C(=O)O)cc3)nc2c(=O)[nH]1,inactive,inactive,inactive,inactive,inactive,inactive,-0.844% (inactive),inactive,inactive
C=C1C2CCC(C2)C1(C)C (centres undefined),inactive,inactive,inactive,inactive,inactive,inactive,,,
C[C@@H](O)[C@H]1C(=O)N2C(C(=O)O)=C(S[C@@H]3CN[C@H](C(=O)N(C)C)C3)[C@H](C)[C@H]12,inactive,inactive,inactive,inactive,inactive,inactive,-2.7% (inactive),inactive,inactive
